# Test results taken from PubChem BioAssay (NCI).
# Several values for one entry are separate records, joined by “and”; a condition that tells them apart may be missing. Equal values may be shown once. This is part of a sample that, as a whole, favours compounds with a hit. Of some 83,000 tested, about 20% had one in any assay.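 Plates (96-well) were seeded with cells, treated with compound at one concentration, and incubated for 48 hours before percent growth was determined.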 Activity calls are given as the source filed them. Rule for the calls: active = growth percent below 10; inactive = the rest.
# Columns and labels:
# Assay in all cases: NCI-60 one-dose screen, 48 h (100 = growth as untreated, 0 = no growth, -100 = all killed)
# Conditions in all cases: 10 µM unless noted
# DU-145 prostate = system: DU-145 prostate
# K-562 leukemia = system: K-562 leukemia
# MALME-3M melanoma = system: MALME-3M melanoma
# MDA-MB-231 breast = system: MDA-MB-231 breast
# RXF 393 renal = system: RXF 393 renal
# SF-268 CNS = system: SF-268 CNS
# SF-295 CNS = system: SF-295 CNS
# SF-539 CNS = system: SF-539 CNS
# UACC-257 melanoma = system: UACC-257 melanoma
# M14 melanoma = system: M14 melanoma
# HCT-15 colon = system: HCT-15 colon
# HT29 colon = system: HT29 colon
# SNB-75 CNS = system: SNB-75 CNS
# SNB-19 CNS = system: SNB-19 CNS
# U251 CNS = system: U251 CNS
# PC-3 prostate = system: PC-3 prostate
# SK-MEL-5 melanoma = system: SK-MEL-5 melanoma
# UACC-62 melanoma = system: UACC-62 melanoma
# LOX IMVI melanoma = system: LOX IMVI melanoma
# SK-MEL-28 melanoma = system: SK-MEL-28 melanoma
Structure (SMILES),growth (DU-145 prostate),growth (K-562 leukemia),growth (MALME-3M melanoma),growth (MDA-MB-231 breast),growth (RXF 393 renal),growth (SF-268 CNS),growth (SF-295 CNS),growth (SF-539 CNS),growth (UACC-257 melanoma),growth (M14 melanoma),growth (HCT-15 colon),growth (HT29 colon),growth (SNB-75 CNS),growth (SNB-19 CNS),growth (U251 CNS),growth (PC-3 prostate),growth (SK-MEL-5 melanoma),growth (UACC-62 melanoma),growth (LOX IMVI melanoma),growth (SK-MEL-28 melanoma)
CC(=O)Nc1cc(S(=O)(=O)O)cc2cc(S(=O)(=O)O)c(N=Nc3ccccc3)c(O)c12,118% (inactive) and 114% (inactive),107% (inactive) and 84.6% (inactive),110% (inactive) and 99.4% (inactive),100% (inactive) and 104% (inactive),107% (inactive) and 113% (inactive),107% (inactive) and 100% (inactive),105% (inactive) and 110% (inactive),105% (inactive),115% (inactive) and 94.5% (inactive),103% (inactive) and 97.8% (inactive),116% (inactive) and 111% (inactive),118% (inactive) and 92.2% (inactive),92.8% (inactive) and 98.1% (inactive),110% (inactive) and 99.9% (inactive),110% (inactive) and 101% (inactive),88.3% (inactive) and 94.9% (inactive),99.4% (inactive),108% (inactive) and 92.2% (inactive),103% (inactive) and 98.7% (inactive),119% (inactive) and 116% (inactive)
CNC(=O)c1cccc(-c2ccc3c(N4CCOC[C@@H]4C)nc(N4CCOC[C@@H]4C)nc3n2)c1,12.2% (inactive),25.3% (inactive) and 12.6% (inactive),-32.1% (active) and -46.6% (active),6.14% (active) and 4.21% (active),-28.8% (active) and -33.9% (active),9.04% (active) and 13.7% (inactive),-37.4% (active) and -36.6% (active),-26.5% (active) and -40.2% (active),-21.2% (active) and -25.5% (active),-3.53% (active) and -5.57% (active),9.22% (active) and 7.13% (active),18.3% (inactive) and 1.73% (active),-32.8% (active) and -40.5% (active),10.2% (inactive) and 8.05% (active),9.22% (active) and 6.58% (active),6.6% (active) and 7.98% (active),-38.2% (active) and -49.8% (active),-24.9% (active) and -51.8% (active),3.01% (active) and -1.67% (active),-15.7% (active) and -26.3% (active)
Nc1n[nH]c(=S)n1-c1ccc(Cl)cc1,108% (inactive),102% (inactive),102% (inactive),112% (inactive),96.7% (inactive),100% (inactive),148% (inactive),93% (inactive),93.5% (inactive),101% (inactive),99.3% (inactive),101% (inactive),82% (inactive),99.4% (inactive),98.1% (inactive),97.1% (inactive),105% (inactive),96.2% (inactive),94.6% (inactive),101% (inactive)
N#C/C(=C1C=C/C(=N/O)C(Br)=C/1)c1ccccc1,-13.1% (active),9.55% (active),67.4% (inactive),28.1% (inactive),17% (inactive),18.8% (inactive),-8.83% (active),-26% (active),44.1% (inactive),31.9% (inactive),23.1% (inactive),8.98% (active),23% (inactive),94.9% (inactive),26.5% (inactive),4.02% (active),53.6% (inactive),33.1% (inactive),1.02% (active),61.3% (inactive)
O=C(CCl)c1ccc2c(c1)Nc1ccccc1S2,104% (inactive),29.5% (inactive) and 30.3% (inactive),91.5% (inactive),97.7% (inactive) and 89.5% (inactive),103% (inactive),104% (inactive) and 98.5% (inactive),94.8% (inactive) and 96.3% (inactive),91.7% (inactive) and 84.5% (inactive),102% (inactive) and 96.8% (inactive),91.6% (inactive) and 91.5% (inactive),85.1% (inactive) and 21.2% (inactive),101% (inactive) and 95.6% (inactive),88.6% (inactive) and 102% (inactive),99.7% (inactive) and 98% (inactive),98% (inactive) and 92% (inactive),92.8% (inactive) and 104% (inactive),94.1% (inactive) and 99.5% (inactive),87.5% (inactive),79.1% (inactive) and 48.2% (inactive),106% (inactive) and 115% (inactive)
CN(C)c1ccc(/C=C(\C#N)c2ccccc2)cc1,15.7% (inactive) and 38.1% (inactive),11.3% (inactive) and 14% (inactive) and 23.9% (inactive),53.7% (inactive) and 51.2% (inactive) and 57.3% (inactive),55.7% (inactive) and 50.3% (inactive) and 48.9% (inactive),-6.38% (active) and -3.64% (active),43.5% (inactive) and 61.1% (inactive) and 56% (inactive),-18.9% (active) and 23.5% (inactive) and 17% (inactive),-2.9% (active) and -3.11% (active) and -13.1% (active),20.1% (inactive) and 66.6% (inactive) and 56.6% (inactive),19.1% (inactive) and 30.2% (inactive) and 24% (inactive),26.3% (inactive) and 29.3% (inactive) and 29.4% (inactive),12.4% (inactive) and 6.06% (active) and 3.67% (active),4.23% (active) and 15.8% (inactive),61.4% (inactive) and 52.5% (inactive) and 35.8% (inactive),18.5% (inactive) and 32.3% (inactive) and 23.9% (inactive),18.9% (inactive) and 36% (inactive) and 19.5% (inactive),31.6% (inactive) and 26.3% (inactive) and 19.4% (inactive),32.6% (inactive) and 21.9% (inactive) and 22.2% (inactive),51.1% (inactive) and 41.1% (inactive) and 42.4% (inactive),97.7% (inactive) and 70.6% (inactive) and 64.5% (inactive)
Cc1nn(-c2ccccc2)nc1C(=O)Nc1ccccc1C(=O)NCC1CC1,109% (inactive) and 62.6% (inactive),91.4% (inactive) and 44.3% (inactive),135% (inactive) and 97% (inactive),79.8% (inactive) and 23.6% (inactive),105% (inactive) and 77.4% (inactive),123% (inactive) and 91% (inactive),114% (inactive) and 59.5% (inactive),88.8% (inactive) and 30.9% (inactive),111% (inactive),105% (inactive) and 81.8% (inactive),87.5% (inactive) and 71.2% (inactive),99.6% (inactive) and 72.6% (inactive),121% (inactive) and 4.66% (active),122% (inactive) and 54.3% (inactive),73.3% (inactive),85.2% (inactive) and 78.2% (inactive),95.7% (inactive) and 93.5% (inactive),86.4% (inactive) and 88.3% (inactive),86.9% (inactive),104% (inactive) and 95.8% (inactive)
CC(C)Cc1ccc(C(C)C(=O)NCc2ccc(Cn3c(=O)sn(CCCCl)c3=O)cc2)cc1 (stereo not given),95% (inactive) and -78% (active),2.16% (active),110% (inactive) and -74.2% (active),104% (inactive) and -77.2% (active),-94.2% (active),84.8% (inactive) and -40.3% (active),97.9% (inactive) and 53.7% (inactive),104% (inactive) and -90.3% (active),94.4% (inactive) and -21.2% (active),94% (inactive) and -58.1% (active),103% (inactive) and -35.9% (active),104% (inactive) and -64% (active),105% (inactive) and -18% (active),91.2% (inactive) and 49.8% (inactive),95.6% (inactive) and 7.88% (active),91.9% (inactive) and -69.6% (active),91.8% (inactive) and -78.1% (active),92.6% (inactive) and -68.6% (active),90.7% (inactive) and -93.1% (active),107% (inactive) and -71.8% (active)
